HEK293 viab = cell viability loss counter-screen. HEK-293-SNCA-luc viability, GF-AFC fluorescence, 24 h. Potency, µM (titrated, usually from 57.1 µM), hits mostly cytotoxic. hit rate 0.12% among 150,000. AID 1671193; also: nearly all actives have a fitted effect of over 30% in size
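Cytotoxicity counterscreen: after 24 h compound treatment of genome-edited SNCA-luciferase HEK-293 cells, live-cell protease substrate GF-AFC read by fluorescence after 30 min; activity scaled between DMSO (0%) and medium-only (-100%), curves Hill-fitted.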
SNCA expr inhib = inhibitors of alpha-synuclein (SNCA) gene expression; HEK-293 SNCA-luciferase knock-in, luminescence, 24 h; Potency, µM (top dose mostly 57.2 µM), actives largely listed as inhibitors; hit rate 0.17% among 140,000; also: nearly all actives have a fitted effect of over 45% in size
IP6K1 inhibitor = inhibitors of human IP6K1; hit rate 0.81% among 140,000; IP6K1 kinase, ADP-Glo luminescence, 2 h; active compounds read low; Q92551; activity change, % (series mostly up to about 58 µM); in the data active = activity change below about -25%
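ADP-Glo luminescence measures ADP made by human IP6K1 during a 2 h RT reaction with ATP/IP6 (mix at 1.3 mM/130 uM); top library doses 57.5 and 19.1 uM final.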
GPT2 inhibitor = GPT2 alanine aminotransferase inhibition | hit rate 0.25% among 100,000 | Q8TD30 | Recombinant GPT2, coupled pyruvate oxidase/HRP Amplex Red fluorescence | AID 1671188 | Potency, µM (series often up to 57.7 µM), usual class: inhibitors; also: nearly all actives have a fitted effect of over 60% in size
Target sequence (Q8TD30 whole entry, looked up): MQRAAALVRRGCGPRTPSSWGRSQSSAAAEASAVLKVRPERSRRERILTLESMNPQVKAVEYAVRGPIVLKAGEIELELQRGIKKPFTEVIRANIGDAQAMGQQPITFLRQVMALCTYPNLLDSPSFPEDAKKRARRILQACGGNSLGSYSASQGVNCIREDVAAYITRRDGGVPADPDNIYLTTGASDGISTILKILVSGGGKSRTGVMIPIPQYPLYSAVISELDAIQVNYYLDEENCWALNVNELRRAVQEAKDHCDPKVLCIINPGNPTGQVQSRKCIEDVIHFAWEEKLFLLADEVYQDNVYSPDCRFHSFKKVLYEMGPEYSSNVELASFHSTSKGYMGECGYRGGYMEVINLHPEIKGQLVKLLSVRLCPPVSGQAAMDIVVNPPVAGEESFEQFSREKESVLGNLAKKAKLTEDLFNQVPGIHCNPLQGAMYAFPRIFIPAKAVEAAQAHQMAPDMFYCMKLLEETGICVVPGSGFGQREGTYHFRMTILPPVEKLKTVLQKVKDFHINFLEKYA
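Fluorescence of coupled pyruvate oxidase/HRP/Amplex Red system (50uM Amplex, 30 min, dark) reports pyruvate formed by GPT2. Enzyme reaction: 10ng/uL GPT2, 2mM L-alanine, 250uM a-KG, 30 min room temperature, pH 7.5; 50uM AOA control.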
Numbers stand for hits; 0 = inactive; ? = inconclusive; - = not tested or not shown; ! = repeats disagree; [ ] = another dose, or the depositor's remark. Sampled rows, rich in hits. Any-hit rate of the full collection: about 1.1%. Unless noted, calls follow the shape of the dose curve; as a rule, active = well fitted curve in the direction sought with a large enough effect; inconclusive = small, poorly fitted or top-dose-only effect, or another doubt; inactive = no such curve, though single readings can be large; an effect the other way counts as inactive or inconclusive.

SMILES | HEK293 viab | SNCA expr inhib | IP6K1 inhibitor | GPT2 inhibitor
CCN(CC)C(=O)/C(C#N)=C/c1cc(O)c(O)c([N+](=O)[O-])c1 | 0 | 0 | 0 | 8.9µM
O=C(O)c1cccnc1 | 4.29µM! | 4.29µM! | 0 | 0
O=C(CNC(=O)c1ccc(-c2cnc3ccccc3c2)cc1)NCCc1ccccc1 | - | - | 0 | -
Cc1cccc(CNC(=O)c2ccc(Cn3c(SCc4cccc(F)c4)nc4cccnc43)cc2)c1 | 0 | 0 | -52.6 | -
O=C(NC1CCN(c2ccc3nnc(C4CC4)n3n2)C1)C1CC1 (stereo unspecified) | - | - | 0 | -
CCCN1CCN(C(=O)c2c(OCC3CC3)cc(=O)n3c2CCOCC3)CC1 | 0 | 0 | 0 | 0
Cc1ccnc(NS(=O)(=O)c2ccc(NC(=O)Nc3ccc(S(=O)(=O)Nc4nccc(C)n4)cc3)cc2)n1 | ? | 0.86µM | 0 | ?
COc1ccc(NC(=O)CSc2nnc3scc(-c4ccc(Cl)cc4)n23)cc1 | ? | 0 | 0 | -
C[S+](=O)([O-])c1cccc(-c2cnc3[nH]cc(CC(N)=O)c3c2)c1 | 0 | 0 | 0 | 0
CCc1nnc(NC(=O)c2nc(S(=O)(=O)Cc3cccc(C)c3)ncc2Cl)s1 | 20µM | ? | 0 | -
Cc1cccc(Cn2c(-c3ccccc3)nc3ccccc32)c1 | 0 | 0 | 0 | -
Cc1ccccc1C(=O)N1CCC(C(=O)N2CCC3(CC2)CC(=O)Nc2ccccc2O3)CC1 | 0 | 0 | 0 | 0
O=C(NCc1ccccc1)c1csc(Nc2ccncn2)n1 | ? | 9.61µM | 0 | 0
COc1ccc(C(=O)NCCNC(=O)c2cccc(-c3cc(F)ccc3OC)c2)cc1 | 0 | 0 | 0 | 0
Cc1cccc(CNC(=O)c2csc(N3CCN(c4ccccc4)CC3)n2)c1 | 0 | 0 | 0 | 0
Cc1ccc(OC2(C(=O)N(C)Cc3n[nH]c4c3CCCC4)CCNCC2)cc1 | 0 | 0 | 0 | 0
O=C(Nc1nc2ccc(F)cc2s1)c1nc(S(=O)(=O)Cc2ccccc2F)ncc1Cl | ? | ? | -40 | -
C/C1=C/CCC2=CC(OC2=O)C(C)(C)/C=C/C1=O (stereo unspecified) | 7.5µM | - | 0 | 0
CC(C)Cn1c(=O)c(C(=O)Nc2cccc(Cl)c2)nc2cccnc21 | 0 | 0 | 0 | ?
Cn1c(C(=O)Nc2ccc(N3CCOCC3)cc2)cc2c1CCN(Cc1ccccc1)C2 | 0 | 0 | 0 | 22µM
COCCCNC(=O)C(C)(C)Oc1nn(Cc2cccc(Cl)c2)c2ccccc12 | ? | 31.6µM | 0 | 0
NC(=O)Cc1c[nH]c2ncc(-c3ccccc3Oc3ccccc3)cc12 | 0 | ? | 0 | 0
Cc1ccc(NC(=O)N2CCc3c(C(=O)NCCCN4CCCC4=O)cccc32)cc1 | 0 | 2µM | 0 | 0
O=C(c1ncn[nH]1)N1C[C@@H](COCC2CC2)[C@H](c2ccccn2)C1 | 0 | 0.79µM | 0 | 0
COc1cc(O)c2c(c1)C1=CC(O)C(O)CC1(C)OC2=O (stereo unspecified) | 0 | - | 0 | 0
SMILES | HEK293 viab | SNCA expr inhib | IP6K1 inhibitor | GPT2 inhibitor
COc1ccc(CC(=O)N2CCN(c3nccc(Nc4ccccc4Cl)n3)CC2)cc1 | 0 | 0 | 0 | 0
CC(C)(C)NC(=O)Nc1cccc(Nc2ncc(F)c(NC(C)(C)CO)n2)c1 | 0 | 0 | 0 | 0
Cc1ccc(-c2cc(C(F)(F)F)nn2-c2ccc(S(N)(=O)=O)cc2)cc1 | ? | 0 | 0 | 0
CCc1ccc(NC(=O)c2ccc(-c3ccccc3)s2)cc1 | 0 | 0 | 0 | -
CN(C)c1ccc(/C=C2\C(=O)Nc3ccccc32)cc1 | 0 | 0 | - | ?
O=C(c1cccc(F)c1)N1CCCC(Cc2noc(-c3ccccc3)n2)C1 (stereo unspecified) | 3.5µM | ? | 0 | 0
COc1cc(C)ccc1OCCn1c(-c2ccc(Cl)cc2)nc2ccccc2c1=O | 0 | 0 | 0 | -
Cc1ccc(CS(=O)(=O)c2ncc(Cl)c(C(=O)Nc3nnc(C(C)C)s3)n2)cc1 | 25µM | ? | 0 | -
COc1ccccc1-c1cc(C(=O)N(C)c2ccccc2)c2cnn(C)c2n1 | - | - | 0 | -
O=C(NCc1ccccc1Cl)c1nc2sccn2c1-c1ccncc1 | 0 | 0 | 0 | 0
CCC(CC)C(=O)NC[C@@H]1C=C(C)[C@H](Cc2nc3c(C)cccc3[nH]2)C[C@H]1C(C)C | 14µM | ? | 0 | 0
COc1ccccc1N1CCN(C(=O)c2c3c(nc4ccccc24)C(=O)N(C2CCCCC2)C3)CC1 | 0 | 0 | 0 | -
